Data on 40 compounds can be found in PubChem BioAssay (Tox21).

Several values for one entry are separate records, joined by “and”; a condition that tells them apart may be missing. Equal values may be shown once. Records with an inconclusive call do not appear. A call without a number means that no potency is given here. Activity calls are given as the source filed them. Calls come from the whole dose curve; as a rule, active = well fitted inhibition curve with a large enough effect in the repeat runs; inconclusive = weak or mixed curves, or effect the other way; inactive = no such curve, though single readings can be large or run the other way. Starred links: 1 amine or outer side, 2 acyl side, 3 side chain; linkers in the order of their positions; H or OH if unused. Positions of bridges follow the written chain, without caps; N, C: chain ends. Non-standard residues stand in square brackets, D forms with d. Residues, ends and D or L forms follow the SMILES beside them. Chains are numbered I, II in the order given. Actinocin(9to1) = Cc1c2oc3c(C)ccc(C(=O)[*:1])c3nc-2c(C(=O)[*:2])c(N)c1=O; NMeV = CN[C@H](C(=O)O)C(C)C; Sar = CNCC(=O)O
Potency is the fitted concentration of half-maximal effect.

This test is described as follows: qHTS assay to identify small molecule antagonists of the retinoic acid receptor (RAR) signaling pathway (AID 1159552; note: nearly all actives have a fitted effect of over 50% in size). The settings on record: C3RL4 RARE luciferase reporter, retinol-stimulated, 6 h; series mostly up to 92.4 µM. The source says: National Center for Advancing Translational Sciences [NCATS]
NIH Chemical Genomics Center [NCGC]
U.S. Environmental Protection Agency [EPA]
National Institutes of Environmental Health Sciences [NIEHS]
National Toxicology Program [NTP]
U.S. Food and Drug Administration [FDA]
All-trans Retinoic acid (atRA) is the potent natural metabolite of retinol and plays an important role in normal embryonic development and maintenance of cellular phenotype in adult animals. atRA is the activating ligand for the retinoic acid receptors (RARs) which form heterodimers with retinoid X receptors (RXRs) on the retinoic acid response element (RARE). Through activation of the RAR/RXRs nuclear receptors, atRA regulates the transcription of a large number of protein-coding genes and regulatory RNAs. Intracellular levels of atRA are controlled by the retinol signaling pathway (RSP) that regulates the biosynthesis and catabolism of atRA to maintain physiological levels. Chemicals that interfere with the RSP can cause abnormal intracellular levels of atRA and therefore are potential developmental toxicants. To assess compounds for the potential adverse effect on embryonic development through interfering with retinol signaling, a cell-based RARE luciferase reporter gene assay was used. C3RL4 cell line (OARSA/CFSAN/FDA, Laurel, MD) was used to screen Tox21 10K compound library for identifying inhibitors of the RSP.
Tox21 Assay Protocol Summary:
C3RL4 cells were seeded at 1,000/well in 4 uL of assay medium into white solid 1,536-well tissue culture plates (Greiner Bio-One North America Inc. Monroe, NC) using a Multidrop Combi (Thermo Scientific, Waltham, MA) dispenser. After incubation at 37 C and 5% CO2 for an overnight, 23 nL of compounds dissolved in DMSO, positive control or DMSO only were transferred by a Pintool station (Kalypsys, San Diego, CA). One ul of 1 uM (final concentration) of Retinol was added right after the compound addition by using a Flying Reagent Dispenser (FRD) (Aurora Discovery, San Diego, CA). After 6 hr incubation at 37 C and 5% CO2, 5 uL of Amplite Luciferase reagent (AAT Bioquest Inc. Sunnyvale, CA) was added to each assay plate using an FRD. Luminescence was quantified on a ViewLux plate reader (PerkinElmer, Waltham, MA) after 30 min incubation at room temperature.
With `CCCCCCCCCCCCCCCCCl`, the activity, negative = inhibition is -10.4% [at 19 µM] (inactive).

For `COC(=O)/C=C/c1ccccc1`, the Potency entry was “inactive”.

For `CNCCC(Oc1ccc(C(F)(F)F)cc1)c1ccccc1` (stereo not given), the Potency is 53.8 µM (active).

Regarding `C=C(C)C1CC=C(C)C(OC(C)=O)C1` (stereo not given), the Potency result was “inactive”.

In the case of `NNCCc1ccccc1`, the Potency result is “inactive”.

`CCCOC(=O)c1cc(O)c(O)c(O)c1`: the Potency result was “inactive”.

With `CC(C)CCCCCCc1ccc(O)cc1`, the Potency was 27.3 µM (active).

Consider `CNC1(C)C2CCC(C2)C1(C)C` (stereo not given), for which the Potency result is “inactive”.

`NC(N)=NC(=O)Cc1c(Cl)cccc1Cl`: the Potency result is “inactive”.

With `CC(C)(C)NCC(O)c1cc(O)cc(O)c1` (stereo not given), the Potency result was “inactive”.

`CCn1cc(C(=O)O)c(=O)c2cc(F)c(N3CCNC(C)C3)c(F)c21` (stereo not given): the Potency entry is “inactive”.

Turning to `C=CC(=O)OCCCCCCOC(=O)C=C`, the Potency was 13.9 µM (active) and 21.7 µM (active).

Regarding `Cc1scc2c1N(C(=O)CN1CCN(C)CC1)c1ccccc1NC2=O`, the Potency result is “inactive”.

Turning to `Nc1nc2ccccc2[nH]1`, the Potency entry was “inactive”.

On to `Cc1ccc(S(=O)(=O)Oc2ccc(N=Nc3ccc(-c4ccc(N=Nc5c(O)ccc6cc(S(=O)(=O)O)cc(S(=O)(=O)O)c56)c(C)c4)cc3C)cc2)cc1`, for which the Potency entry is “inactive”.

Regarding `CC(=O)OCCOCCOCCOC(C)=O`, the Potency result was “inactive”.

On to `O=C(O)CP(=O)(O)O`, for which the Potency entry was “inactive”.

Take `COc1ccc(CCN2CCC(Nc3nc4ccccc4n3Cc3ccc(F)cc3)CC2)cc1`: the Potency is 2.11 µM (active).

As to `Cc1ccc(-c2cc(C(F)(F)F)nn2-c2ccc(S(N)(=O)=O)cc2)cc1`, the Potency was 43.1 µM (active) and 27.3 µM (active) and 29.8 µM (active).

For the compound `CC(C)(c1ccccc1)c1ccc(Nc2ccc(C(C)(C)c3ccccc3)cc2)cc1`, the Potency entry is “inactive”.

With `CCCC(=O)c1ccccc1`, the Potency result is “inactive”.

On to `c1cnc2cc3c(cc2n1)C1CNCC3C1`, for which the Potency entry was “inactive”.

Consider `Cc1cccc([N+](=O)[O-])c1C(=O)O`, for which the Potency entry is “inactive”.

Turning to `C=CC(=O)OCCCCCCCC`, the Potency result is “inactive”.

Turning to `CC(=O)N[C@@H](CS)C(=O)O`, the Potency result is “inactive”.

In the case of `CCCCC(CC)COC(=O)CC(C(=O)OCC(CC)CCCC)S(=O)(=O)O` (stereo not given), the Potency result was “inactive”.

As for `CC(N)=O`, the Potency entry is “inactive”.

Turning to `CC1=CC(=O)c2ccccc2C1=O`, the Potency is 30.6 µM (active).

As to `CC(C(O)c1ccc(O)cc1)N1CCC(Cc2ccccc2)CC1` (stereo not given), the Potency result was “inactive”.

As to `NC(N)=Nc1nc(CSCC/C(N)=N/S(N)(=O)=O)cs1`, the Potency result is “inactive”.

As to `CCc1cc(C(C)(C)C)c(O)c(C(C)(C)C)c1`, the Potency result is “inactive”.

Regarding `Oc1ccc(Cl)cc1Cc1cc(Cl)ccc1O`, the Potency was 31.2 µM (active) and 27.3 µM (active).

Consider `O=C(OCc1ccccc1)c1ccc(O)cc1`, for which the Potency result was “inactive”.

For the compound `CCCCC/C=C/CC1CC(=O)OC1=O` (stereo not given), the Potency entry is “inactive”.

Turning to `Cc1c2oc3c(C)ccc(C(=O)N[C@@H]4C(=O)N[C@H](C(C)C)C(=O)N5CCC[C@H]5C(=O)N(C)CC(=O)N(C)[C@@H](C(C)C)C(=O)O[C@@H]4C)c3nc-2c(C(=O)N[C@@H]2C(=O)N[C@H](C(C)C)C(=O)N3CCC[C@H]3C(=O)N(C)CC(=O)N(C)[C@@H](C(C)C)C(=O)O[C@@H]2C)c(N)c1=O` (I: T[dV]P[Sar][NMeV] / II: T[dV]P[Sar][NMeV]; ester I:1-I:C, II:1-II:C; linker I:N-II:N via Actinocin(9to1)), the Potency is 16.8 nM (active) and 10.6 nM (active).

As for `CCN1CCCC1CNC(=O)c1cc(S(=O)(=O)CC)c(N)cc1OC` (stereo not given), the Potency entry was “inactive”.

In the case of `O=C(O)CCc1ccccc1`, the Potency result was “inactive”.

As to `Cc1occc(=O)c1OC(=O)C(C)C`, the Potency entry was “inactive”.

On to `Oc1c(Cl)cc(Cl)c(Cl)c1Cc1c(O)c(Cl)cc(Cl)c1Cl`, for which the Potency is 24.3 µM (active) and 15 µM (active).

In the case of `O=Cc1ccc(Cl)cc1`, the Potency result is “inactive”.
